Test systems include NCI-H23 lung; NCI-H226 lung; NCI-H322M lung; HOP-62 NSCLC; NCI-H460 lung; HOP-92 NSCLC; NCI-H522 lung; A549/ATCC NSCLC; 786-0 renal; COLO 205 colon.
What all share (test): NCI-60 one-dose screen, 48 h (100 = growth as untreated, 0 = no growth, -100 = all killed)
Holding throughout (conditions): 10 µM unless noted

This is part of a sample that, as a whole, favours compounds with a hit. Of some 83,000 tested, about 20% had one in any assay.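 Single-concentration screen, 48 h exposure, 96-well plates. Endpoint: percent growth. Below 10 = active.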 Values without a mark were called inactive. Activity calls are given as the source filed them.

On to `COc1ccc(C2=CN3CC=CC3CC2=O)cc1` (stereo not given), for which the growth is 97.8% with NCI-H23 lung; 98% in the assay on NCI-H226 lung; 108% in the assay with NCI-H322M lung; 91.1% in the assay with HOP-62 NSCLC; 106% with NCI-H460 lung; 107% with HOP-92 NSCLC. For the same compound, the growth in the assay on NCI-H522 lung was 85.2%; in the assay with A549/ATCC NSCLC it was 87.4%; with 786-0 renal, 88.8%; in the assay with COLO 205 colon, 102%.
Take `CC1(C)NCCC[C@]2(C)[C@H]3CC[C@H]4[C@H]5[C@H](C(=O)/C=C/c6cccnc6)CCC[C@]5(CO)CC[C@@]4(C)[C@]3(C)CC[C@@H]12`: the growth in the assay with NCI-H23 lung was 77.6%; in the assay on NCI-H226 lung, 96.2%; in the assay on NCI-H322M lung, 85.5%; with HOP-62 NSCLC, 97.3%; in the assay on NCI-H460 lung, 10.9%; in the assay with HOP-92 NSCLC, 48.1%. Besides, the growth with NCI-H522 lung was 88%; with A549/ATCC NSCLC, 67%; with 786-0 renal, 83.8%; in the assay on COLO 205 colon, -72.9% (active).
On to `Nn1c(=O)c(=O)[nH]c2c(cnn2-c2ccccc2)c1=O`, for which the growth in the assay with NCI-H23 lung is 108%; with NCI-H226 lung, 94.2%; with NCI-H322M lung, 108%; with HOP-62 NSCLC, 86.2%; in the assay on NCI-H460 lung, 117%; in the assay with HOP-92 NSCLC, 106%. The growth in the assay with NCI-H522 lung is 96.2%; with A549/ATCC NSCLC, 101%; in the assay with 786-0 renal, 103%; in the assay on COLO 205 colon, 121%.
For the compound `CCCn1nc(C(=O)N(C)Cc2ccccc2)c2c1CCC(N1CCc3ccccc31)C2` (stereo not given), the growth with NCI-H23 lung was 97.9%; with NCI-H226 lung, 97.9%; in the assay with NCI-H322M lung, 101%; in the assay with HOP-62 NSCLC, 103%; in the assay with NCI-H460 lung it was 112%; with HOP-92 NSCLC, 90.7%. Moreover, the growth with NCI-H522 lung was 86.5%; with A549/ATCC NSCLC, 93%; in the assay with 786-0 renal, 95.2%; with COLO 205 colon, 117%.
As to `Cc1ccc(S(=O)(=O)Oc2ccc3sc4cccc(NCCN(C)C)c4c(=O)c3c2)cc1`, the growth is -93.5% (active) with NCI-H23 lung; -71.9% (active) in the assay on NCI-H226 lung; -88.1% (active) with NCI-H322M lung; -89.6% (active) with HOP-62 NSCLC; -92.7% (active) in the assay with NCI-H460 lung; -77.4% (active) in the assay on HOP-92 NSCLC. In addition, the growth in the assay with NCI-H522 lung was -81.7% (active); in the assay on A549/ATCC NSCLC it was -74.1% (active); with 786-0 renal, -85.7% (active); in the assay with COLO 205 colon, -83.8% (active).
Consider `COc1cccc(/C=N/NC(=O)c2ccccc2N2CCCC2)c1O`, for which the growth is 53.3% in the assay on NCI-H23 lung; 71.7% with NCI-H226 lung; 49.6% in the assay on NCI-H322M lung; 46.9% with HOP-62 NSCLC; 20.9% with NCI-H460 lung; 47.6% in the assay with HOP-92 NSCLC. Besides, the growth with NCI-H522 lung is -34.1% (active); in the assay on A549/ATCC NSCLC, 70.5%; with 786-0 renal it was 53.4%; in the assay with COLO 205 colon, 54.3%.
For the compound `O=C(NNC(=O)c1nc2cc(F)ccc2n2cccc12)c1cnccn1`, the growth in the assay with NCI-H23 lung is 45.7%; in the assay on NCI-H226 lung it was 42.4%; with NCI-H322M lung it was 45.2%; in the assay with HOP-62 NSCLC it was 29.7%; with NCI-H460 lung, 14.7%; in the assay on HOP-92 NSCLC, 47.7%. Further, the growth is 56.1% in the assay on NCI-H522 lung, 28.5% in the assay with A549/ATCC NSCLC, 51.9% in the assay on 786-0 renal and 16.5% in the assay on COLO 205 colon.
As to `CCOc1c(OC)cc2c(c1O)C(=O)N[C@@H]1[C@@H](O)[C@@H](O)[C@H](O)C[C@@H]21`, the growth with NCI-H23 lung was 107%; with NCI-H226 lung, 99.8%; with NCI-H322M lung, 103%; in the assay on HOP-62 NSCLC, 98.6%; in the assay with NCI-H460 lung, 112%; in the assay on HOP-92 NSCLC, 85.2%. The growth in the assay on NCI-H522 lung is 92.3%; with A549/ATCC NSCLC it was 94.7%; in the assay on 786-0 renal, 102%; in the assay on COLO 205 colon it was 115%.
Consider `O=c1c2ccccc2c(=O)c2c1sc1c(=O)c3ccc(O)cc3c(=O)c12`, for which the growth is -38.8% (active) with NCI-H23 lung; -91.3% (active) with NCI-H226 lung; -95.9% (active) in the assay on NCI-H322M lung; -78.8% (active) in the assay with HOP-62 NSCLC; -73.1% (active) with NCI-H460 lung; -24.9% (active) in the assay on HOP-92 NSCLC. Besides, the growth in the assay with NCI-H522 lung was -64.5% (active); with A549/ATCC NSCLC, -55.1% (active); with 786-0 renal it was -52.7% (active); in the assay on COLO 205 colon, -82.5% (active).
As for `Cc1nn(-c2ccccc2)c(N)c1N=C1NC(=O)/C(=C/c2ccc(Br)cc2)S1`, the growth in the assay with NCI-H23 lung is 75.8%; with NCI-H226 lung it was 78.4%; with NCI-H322M lung, 83.5%; in the assay with HOP-62 NSCLC, 59.6%; in the assay with NCI-H460 lung, 93.1%; in the assay on HOP-92 NSCLC it was 65.6%. In addition, the growth in the assay with NCI-H522 lung was 85.4%; with A549/ATCC NSCLC it was 74.3%; with 786-0 renal, 94.6%; in the assay on COLO 205 colon it was 101%.
Regarding `CCOC(=O)/C=C1\S/C(=N\Nc2cc(=O)[nH]c3ccccc23)N(c2ccccc2)C1=O`, the growth in the assay on NCI-H23 lung was 97.9%; in the assay with NCI-H226 lung it was 95.4%; in the assay with NCI-H322M lung, 101%; in the assay with HOP-62 NSCLC, 92.1%; with NCI-H460 lung, 107%; in the assay on HOP-92 NSCLC it was 88.8%. Moreover, the growth in the assay with NCI-H522 lung was 96.7%; in the assay on A549/ATCC NSCLC, 103%; in the assay with 786-0 renal, 101%; in the assay on COLO 205 colon it was 106%.
As for `O=C1/C(=C/c2ccccc2F)CN(C(=O)C(Cl)Cl)C/C1=C\c1ccccc1F`, the growth is -33.2% (active) with NCI-H23 lung; 39.4% in the assay with NCI-H226 lung; -18.5% (active) with NCI-H322M lung; 13.8% in the assay with HOP-62 NSCLC; -74.2% (active) in the assay on NCI-H460 lung; -27.9% (active) with HOP-92 NSCLC. Moreover, the growth was -49.8% (active) in the assay on NCI-H522 lung, -2.28% (active) in the assay with A549/ATCC NSCLC, -71.9% (active) with 786-0 renal and -57.6% (active) with COLO 205 colon.
For `COc1ccc(/C=C2\CN(C(=O)C(Cl)Cl)C/C(=C\c3ccc(OC)cc3)C2=O)cc1`, the growth in the assay on NCI-H23 lung was -36.9% (active); with NCI-H226 lung it was 61.3%; with NCI-H322M lung, 4.8% (active); in the assay on HOP-62 NSCLC, 40.5%; in the assay on NCI-H460 lung, -34.5% (active); in the assay with HOP-92 NSCLC it was -3.88% (active). Besides, the growth in the assay with NCI-H522 lung is 14.9%; in the assay on A549/ATCC NSCLC it was 4.79% (active); with 786-0 renal, -48.4% (active); in the assay with COLO 205 colon, -34.2% (active).

Values taken from PubChem BioAssay (NCI).
